# Reference: ChEMBL document CHEMBL4888484, “Replenishing the malaria drug discovery pipeline: Screening and hit evaluation of the MMV Hit Generation Library 1 (HGL1) against asexual blood stage Plasmodium falciparum ,using a nano luciferase reporter read-out” (2022)
# Hit rate of the full screen: of about 4,800 compounds, about 410 (8.5%) showed an effect of 50% or more. For the sample, strong results were picked, then their nearest neighbours and some compounds at random.
# System: Plasmodium falciparum
# Experiment: Confirmatory screen in NF54 pLDH assay, in single point, at 2uM, 72h
# Type: functional, Erythrocyte
# Details: timepoint 72 hour
row,Compound,% Inhibition
1,CC1CC(C(=O)Nc2[nH]c(=O)ncc2F)CC(C)(C)C1 (stereo not drawn),84%
2,CCOC(=O)c1cn(CC)c2cc(NC3CCCCC3)c(F)cc2c1=O,69%
3,Cc1ccc(S(=O)(=O)N2CC(C)N(C(=O)N3CCOCC3)C2C)cc1 (stereo not drawn),14%
4,Cc1nnc(CNC(=O)Nc2cccc3c4c(oc23)CCCC4)o1,72%
5,CC(C)Cc1nsc(N2CCOC3CCN(C)CC32)n1 (stereo not drawn),11%
6,O=C(CC1COCCN1C(=O)C1CCc2ccccc21)c1ccco1 (stereo not drawn),-17%
7,CCOc1ccc(C2C(C(=O)O)CCC(=O)N2C2CCCCC2)cc1 (stereo not drawn),10%
8,COc1ccc2c(O)cc(-c3ccccc3)nc2c1,1%
9,CC(C)O[C@@H]1CCN(C[C@H](O)c2ccc(C(F)(F)F)cc2)C1,42%
10,Cc1n[nH]c2ncc(NC(=O)c3ccc(CCC(F)(F)F)cc3)cc12,17%
11,Cc1ccc(OCc2cccc(C(=O)N3CCC[C@@H]3CN3CCCCC3)c2)cn1,9%
12,CC(C)C(NC(=O)c1ccccc1F)C(=O)NC1CCC(N(C)C)C1 (stereo not drawn),-9%
13,CCNC(=O)NCCOC(=O)Cc1cc(Cl)cc2c1OCC2,-1%
14,Cc1nc(Cn2nnc(NC(=O)c3cccc(F)c3)c2C)no1,8%
15,COc1ccc(NC(=O)C2=NN(CC(=O)Nc3cccc(OC)c3)C(=O)CC2)cc1,-4%
16,c1ccc(C(c2ccccc2)N2CCN(c3nn4cnnc4c4ccccc34)CC2)cc1,65%
17,Cn1cc(-c2csc(NC(=O)c3ccc4[nH]cnc4c3)n2)cn1,7%
18,CC(C)[C@H](NC(=O)c1ccc(Cl)cc1Cl)C(=O)O,-5%
19,COc1cc(C)c2[nH]c3c(c(=O)c2c1)CN(CC(=O)Nc1ccc(C)c(F)c1)CC3,8%
20,Oc1csc(Cc2nc(C(F)(F)F)cs2)n1,-4%
21,O=C(NCCN1CCCC1)c1cc2n(n1)CCN(Cc1cccc(F)c1)C2=O,-27%
22,Cc1ccccc1N1C2=CCCCCN2C[C@]1(O)c1ccc(Br)cc1,14%
23,COc1cccc(Cn2c(=O)c3sccc3n(CC(=O)Nc3ccc4c(c3)OCO4)c2=O)c1,16%
24,CC(C)n1nccc1NC(=O)c1c[nH]c2ccc(F)cc2c1=O,-4%
25,COCCN(CC(N)=O)CC(=O)NCc1ccccc1F,9%

row,Compound,% Inhibition
1,COc1ccc(CC[C@H](C)NC(=O)NCCCN2CCCC2=O)cc1,11%
2,Cc1nn(-c2nc3ccccc3[nH]2)c2c1[C@@H](c1cccnc1)CC(=O)N2,79%
3,CC(=O)N[C@H]1CCc2nc(N)sc2C1,13%
4,COc1cc(=O)c(C(=O)N2CCCCCC2)nn1-c1ccc(F)c(F)c1,10%
5,Cc1ccc(-c2ccnc3c(C(=O)N4CCOCC4)cnn23)cc1C,2%
6,COc1cccc(CCc2ccccc2OC[C@H](CN(C)C)OC(=O)CCC(=O)O)c1,-5%
7,COc1ccc([C@H](C(=O)Nc2ccc(N(C)C)cc2)N(Cc2ccccc2)C(=O)Cc2ccccc2)cc1OC,-14%
8,Cc1ccc(C)c(S(=O)(=O)NCCNc2ccc(Nc3ccncc3)nn2)c1,29%
9,CCOC(=O)c1nc(-c2cccnc2)cs1,-8%
10,O=C(C[C@H]1CCCN1c1ccnc(C2CC2)n1)c1ccco1,12%
11,CCNc1nc(C)cc(Nc2ccc(NS(=O)(=O)c3c(C)noc3C)cc2)n1,100%
12,CC(C)C(C(=O)O)N1Cc2c(cc(O)c3c2OC2(C3)C(C)CCC3C(C)(C)C(O)CCC32C)C1=O (stereo not drawn),5%
13,Cc1cc(F)ccc1NC(=O)Cn1nc(C2CC2)c2c(C(F)F)cc(=O)[nH]c21,9%
14,CCc1ccc(CN2CCN(Cc3cccc(Oc4ccccc4)c3)CC2)cc1,8%
15,Cc1cccc(CN2CCC[C@H](C(=O)c3ccc4c5c(cccc35)CC4)C2)n1,67%
16,Cn1ncn(CC(=O)c2cccc(Cl)c2Cl)c1=O,-14%
17,Cc1ccccc1C(=O)N(Cc1cccc(F)c1)c1ccc(CC(=O)NCCN2CCCCC2)cc1,39%
18,Cc1cc(Cn2c(=O)n(Cc3ccccc3)c3ccncc32)on1,7%
19,Cc1nnc(-c2ccc3ccn(CC(=O)Nc4ccc(F)c(Cl)c4)c3c2)o1,96%
20,COc1ccc([C@@H]2C=C(c3ccc(Cl)cc3)N=C3NC(NC(=O)c4ccccc4OC)=NN32)cc1,89%
21,O=C(NCCOc1cccc(F)c1)c1cccnc1NC1CCCC1,1%
22,CNc1nc(C)cc(C(=O)Nc2ccc(Cl)cc2NC(C)=O)n1,5%
23,Cc1sc2nc(-c3ccccn3)nc(NCC(=O)N3CCC(O)CC3)c2c1-c1ccccc1,23%
24,CC1([C@@](O)(C#CC[N+]2(C)CCCCC2)c2ccccc2)CCCC1,43%
25,Cc1cc(Cl)ccc1S(=O)(=O)N1CCc2nnc([C@H]3CCN(C(C)C)C3)n2CC1,10%

row,Compound,% Inhibition
1,C=CCNC(=NC)NC1CCN(c2cc(OC)cc(OC)c2)CC1,7%
2,NC(=O)c1nnn2c1C(=O)N[C@H](c1ccc(Cl)cc1)C2,-13%
3,CCn1cc(C(=O)Nc2ccc(C(=O)N3CCCCC3)cc2)cn1,5%
4,COc1cccc([C@H]2CC(=O)Nc3c2cnn3C)c1,-11%
5,CCC(C)NCC(O)Cn1c(-c2ccccc2)c(-c2ccccc2)c2cc(C)ccc21 (stereo not drawn),92%
6,O=C(Nc1nncs1)c1cccc(C(=O)Nc2nncs2)n1,64%
7,Cc1cnc(NC(=O)c2ccc3ncoc3c2)c(Br)c1,15%
8,Cc1ccc2nc(C3CC3)cc(C(=O)N3C[C@@H](O)C[C@H]3CO)c2c1,-1%
9,CC1CCC2(CC1)N=C(c1ccccc1)C(=O)N2CC(=O)N[C@H]1CCc2ccccc21 (stereo partly drawn),-4%
10,Cc1ccc(CS(=O)(=O)NC(=O)N2CCC(c3ccccc3)CC2)cc1,10%
11,O=C(CNC(=O)COc1ccccc1)NCC1(O)CCCCCC1,6%
12,CCn1nc(-n2cnnc2)c(NS(=O)(=O)c2ccc(Br)cc2C)c1C,12%
13,Cc1cnccc1NCCNC1CCN(c2ccc3c(c2)CCC3)CC1,77%
14,COC(=O)[C@H](C)N(C(=O)CO)c1c(C)cccc1C,10%
15,Brc1cc(Br)c2nc(-c3cnccn3)ccc2c1,14%
16,CCCN1CCN(S(=O)(=O)c2cccc3nonc23)CC1,11%
17,Cc1nc(N)nc(C)c1C(=O)Nc1ccc(Nc2ncccn2)cc1,36%
18,NC(=O)[C@H]1CCCN(c2ccnc(C(=O)NCc3ccccc3)c2)C1,4%
19,CCOc1nc(C)nc2cc(-c3ccccc3)n(Cc3ccccc3)c12,13%
20,Cc1[nH]ccc1C(=O)N1CC[C@]2(CCN(C(=O)OC(C)(C)C)C2)C1,13%
21,O=S(=O)(c1cccc(Cl)c1)N1CCc2nc(N3CCCCC3)nc(Oc3ccccc3)c2C1,78%
22,Cc1cccc2c(-c3cc(N)nc(N)n3)c[nH]c12,100%
23,CCNC(=O)C(=O)NCc1ccc(OC)cc1,-20%
24,CC(C)(C)OC(=O)CN(c1cc(F)cc(F)c1)S(=O)(=O)c1ccc2nncn2c1,-2%
25,Cn1cc(CN2CCC(C(=O)NCCCN3CCCCC3)CC2)c2cc(Cl)ccc21,-8%

row,Compound,% Inhibition
1,C[C@@H](CNS(=O)(=O)c1ccco1)N(C)S(=O)(=O)c1ccco1,4%
2,CCc1ccc([C@H]2NCCc3[nH]cnc32)nc1,24%
3,Cc1nn2c(-c3ccc(-c4ccccc4)cc3)ccnc2c1Br,9%
4,CN1CCCN(c2ccnc3ccsc23)CC1,39%
5,Cc1cc([C@H](Nc2ccccn2)c2ccccc2)c(NC(=O)c2ccccc2)s1,3%
6,CCc1ccc(NC(=O)c2c(C)sc3ncnc(N4CCCCC4)c23)cc1,12%
7,CCO[C@@]1(c2ccccc2)NC(=O)c2cc3c(cc21)OCCO3,-18%
8,Cc1[nH]c2ncnc(NC(=O)c3cccc(-n4ccnn4)c3)c2c1C,12%
9,Cc1ccc(OCC(=O)Nc2cc(C)nn2-c2nc3c(cnn3-c3ccc(C)c(C)c3)c(=O)[nH]2)cc1,57%
10,O=C(c1[nH]nc(C2CC2)c1Br)N1CCC12CCC2,-3%
11,CC(C)(NC(=O)CC1(O)CCCCC1)C(=O)Nc1ccccc1,5%
12,CCOc1c(CNC[C@H](C)O)cc(Br)cc1OC,5%
13,COCc1c(C(=O)N2CCC[C@@H]2CCc2ncc(C)n2C(C)C)noc1C,13%
14,COc1ccc(F)c(NC(=O)N(CCO)C(C)C)c1,10%
15,Cc1cc2nc(C)c(=O)n(Cc3ccc(C(=O)NCc4ccco4)cc3)c2cc1C,8%
16,O=S(=O)(Nc1ccc2nncn2c1)c1c(F)cccc1Cl,-18%
17,O=C(NCCCn1ncc2c(Cl)cccc21)C1CCC1,8%
18,Cc1ccc(C(=O)NCCn2cnc3ccccc3c2=O)cn1,-7%
19,COC(=O)c1cc(NC(=O)N2CCO[C@H](C(=O)OC)C2)c(F)cc1F,6%
20,O=C1CCN(C(=O)COc2ccc(-c3ccccc3)cc2Cl)CCN1,-12%
21,CCOc1ncc(Br)cc1C(=O)O,-19%
22,CN(C)c1nccc(NC[C@H](N)c2ccccc2)n1,-12%
23,Cc1cccc(N2CCN(C(=O)CCC3=Nc4cc(C(F)(F)F)ccc4S(=O)(=O)N3)CC2)c1C,12%
